Source: PubChem BioAssay
The source made the active and inactive calls.

Columns and labels:
[1] = optical density shifts of acrAB sulA E. coli – strain DRC41, OD650, 48 h, E. coli filamentation inducer project, primary screen (AID 1152); settings: higher = more signal, called active from +8 up or from −8 down;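 also: E. coli MC1000 strain DRC41 lacking acrAB efflux pump and sulA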
[2] = probe aLefty1 binding on compound microarray – biochemical, small-molecule microarray, 635/667 nm fluorescence, primary screen (AID 1153); settings: higher = more signal;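 also: score merges spot fluorescence with signal-to-noise ratio from the scanned slide images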
[3] = plasmodial surface anion channel blockers, osmotic lysis – cell-based, P. falciparum Indochina, OD700, 1 h, primary screen (AID 1154); settings: P. falciparum Indochina infected RBC osmotic lysis, higher = more signal, called active from +8 up or from −8 down
[4] = plasmodial surface anion channel blockers, osmotic lysis – cell-based, P. falciparum Indochina, OD700, 2 h, primary screen (AID 1155);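 also: lysis reports solute entry through the parasite surface anion channel PSAC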; settings: P. falciparum Indochina infected erythrocytes, higher = more signal, called active from +8 up or from −8 down
[5] = changes in parasitized red cell lysis, either direction – P. falciparum Indochina, OD700, 3 h, PSAC antagonist project, primary screen (AID 1156); settings: P. falciparum-infected erythrocytes, osmotic lysis, higher = more signal, called active from +8 up or from −8 down
[6] = plasmodial surface anion channel blockers, osmotic lysis – cell-based, P. falciparum Indochina, OD700, 18 h, primary screen (AID 1157); settings: P. falciparum Indochina infected erythrocytes, osmotic lysis OD700, 18 h; higher = more signal, called active from +8 up or from −8 down
[7] = S6 kinase pathway phospho-S6 level changes – cell-based, A549, cytoblot, luminescence, serum-stimulated, primary screen (AID 1158); settings: 5 h, higher = more signal;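 also: serum-stimulated A549 lung adenocarcinoma cells; signal is phosphorylated S6 detected by cytoblot immunostaining with HRP secondary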
[8] = biological target: NADPH oxidase 2 (Homo sapiens) (UniProt P04839); assay: compounds shifting NOX2 Amplex Red fluorescence – cell-based, HEK293-NOX2, PMA-stimulated, NOX inhibitor project, primary screen (AID 1159); settings: 45 min, higher = more signal, called active from +8 up or from −8 down; also: test concentration not given here
[9] = biological target: NADPH oxidase 4 (Homo sapiens) (UniProt Q9NPH5); assay: compounds shifting NOX4 Amplex Red fluorescence – cell-based, HEK293-NOX4, tetracycline-induced, NOX inhibitor project, primary screen (AID 1160); settings: HEK293-NOX4, Amplex Red H2O2 fluorescence, 45 min; higher = more signal, called active from +8 up or from −8 down
[10] = biological target: NADPH oxidase 5 (Homo sapiens) (UniProt Q96PH1); assay: compounds shifting NOX5 Amplex Red fluorescence – cell-based, HEK293-NOX5, NOX inhibitor project, primary screen (AID 1161); settings: HEK293-NOX5, ionomycin, 45 min, higher = more signal
Chain of NADPH oxidase 5 (Homo sapiens) (Q96PH1 whole entry, looked up): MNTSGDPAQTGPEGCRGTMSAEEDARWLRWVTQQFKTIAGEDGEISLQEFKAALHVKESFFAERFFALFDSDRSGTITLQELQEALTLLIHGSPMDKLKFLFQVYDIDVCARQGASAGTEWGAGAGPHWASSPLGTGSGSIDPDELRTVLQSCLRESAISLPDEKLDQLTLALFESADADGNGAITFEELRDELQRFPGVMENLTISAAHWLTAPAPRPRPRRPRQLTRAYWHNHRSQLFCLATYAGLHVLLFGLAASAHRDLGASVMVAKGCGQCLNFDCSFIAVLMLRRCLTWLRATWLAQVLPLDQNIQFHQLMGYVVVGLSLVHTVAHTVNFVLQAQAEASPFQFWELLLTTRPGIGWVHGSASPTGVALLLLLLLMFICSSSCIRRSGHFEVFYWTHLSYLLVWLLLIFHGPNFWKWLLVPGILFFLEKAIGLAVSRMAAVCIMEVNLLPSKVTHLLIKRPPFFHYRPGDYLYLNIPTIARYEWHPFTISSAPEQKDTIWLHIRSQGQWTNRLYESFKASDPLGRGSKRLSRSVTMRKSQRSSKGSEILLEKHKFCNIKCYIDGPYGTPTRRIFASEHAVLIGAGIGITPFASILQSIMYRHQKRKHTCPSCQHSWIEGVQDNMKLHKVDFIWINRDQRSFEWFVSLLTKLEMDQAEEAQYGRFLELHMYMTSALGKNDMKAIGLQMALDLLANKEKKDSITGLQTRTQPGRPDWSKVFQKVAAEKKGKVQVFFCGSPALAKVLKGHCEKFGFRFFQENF

Chain of NADPH oxidase 4 (Homo sapiens) (Q9NPH5 whole entry, looked up): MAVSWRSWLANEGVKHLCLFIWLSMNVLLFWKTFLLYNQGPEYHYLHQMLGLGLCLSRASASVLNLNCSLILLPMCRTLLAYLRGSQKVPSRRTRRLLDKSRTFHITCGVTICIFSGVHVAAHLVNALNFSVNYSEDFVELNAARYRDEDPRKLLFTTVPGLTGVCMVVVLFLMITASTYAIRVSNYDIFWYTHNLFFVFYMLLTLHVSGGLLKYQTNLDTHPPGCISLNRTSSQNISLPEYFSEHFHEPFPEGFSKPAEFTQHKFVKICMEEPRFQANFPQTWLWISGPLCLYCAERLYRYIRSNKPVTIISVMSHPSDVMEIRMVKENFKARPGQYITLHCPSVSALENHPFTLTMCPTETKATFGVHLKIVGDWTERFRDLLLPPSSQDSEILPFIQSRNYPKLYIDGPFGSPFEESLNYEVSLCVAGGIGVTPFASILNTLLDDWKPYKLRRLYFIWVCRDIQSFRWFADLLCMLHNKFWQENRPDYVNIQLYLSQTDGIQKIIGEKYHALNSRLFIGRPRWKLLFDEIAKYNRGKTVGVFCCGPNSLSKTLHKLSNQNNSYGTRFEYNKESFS
Chain of NADPH oxidase 2 (Homo sapiens) (P04839 whole entry, looked up): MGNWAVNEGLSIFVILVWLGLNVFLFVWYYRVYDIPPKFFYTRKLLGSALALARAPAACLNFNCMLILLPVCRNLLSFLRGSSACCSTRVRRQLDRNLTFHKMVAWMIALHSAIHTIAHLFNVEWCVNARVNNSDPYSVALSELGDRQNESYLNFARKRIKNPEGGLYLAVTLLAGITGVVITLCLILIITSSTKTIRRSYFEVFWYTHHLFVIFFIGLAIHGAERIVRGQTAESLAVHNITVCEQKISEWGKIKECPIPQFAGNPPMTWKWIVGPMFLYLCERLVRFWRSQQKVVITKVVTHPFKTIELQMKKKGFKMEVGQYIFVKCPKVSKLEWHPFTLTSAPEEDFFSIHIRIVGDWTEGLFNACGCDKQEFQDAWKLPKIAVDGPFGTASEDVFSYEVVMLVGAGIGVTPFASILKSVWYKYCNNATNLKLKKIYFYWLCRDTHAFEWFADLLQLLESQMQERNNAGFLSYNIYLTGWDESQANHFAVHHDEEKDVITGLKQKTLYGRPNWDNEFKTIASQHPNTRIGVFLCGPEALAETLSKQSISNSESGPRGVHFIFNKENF

Compound	z-score [1]	composite z-score [2]	z-score [3]	z-score [4]	z-score [5]	z-score [6]	z-score [7]	z-score [8]	z-score [9]	z-score [10]
CO[C@H]1O[C@H](CO)[C@@H](OC(=O)Nc2ccc3c(c2)OCO3)[C@H](OC(=O)Nc2ccc3c(c2)OCO3)[C@@H]1OC(=O)Nc1ccc2c(c1)OCO2	-0.53 (inactive)	0.26	11 (active)	1.62 (inactive)	1.55 (inactive)	0.742 (inactive)	-0.563	-1.32 (inactive)	-1.19 (inactive)	-1.57
O=C1OCCC/C=C\[C@H]2OC34C=CCN(c5ccc6ccccc6c5)C(=O)[C@H]3N(CCO)C(=O)[C@@H]4C12 (stereo not given in full)	-0.067 (inactive)	0.0313	2.17 (inactive)	0.476 (inactive)	0.217 (inactive)	0.532 (inactive)	0.235	0.356 (inactive)	-0.419 (inactive)	1.81
COCCOC(=O)N1C(=O)[C@@]2(c3cc(C#CCCO)ccc31)[C@H](c1ccc(OCCO)cc1)N1[C@H](c3ccccc3)[C@H](c3ccccc3)OC(=O)[C@H]1[C@@H]2C(=O)Nc1nc2ccccc2s1	-0.0929 (inactive)	0.181	3.74 (inactive)	1.5 (inactive)	0.258 (inactive)	0.678 (inactive)	-0.115	1.58 (inactive)	1.26 (inactive)	1.43
CC1CC/C=C\[C@H]2OC34C=CCN(c5ccc6ccccc6c5)C(=O)[C@H]3N(CCCO)C(=O)[C@@H]4C2C(=O)O1 (stereo not given in full)	-0.866 (inactive)	-0.138	1.33 (inactive)	0.398 (inactive)	-0.0069 (inactive)	0.357 (inactive)	-0.0819	1.84 (inactive)	-1.18 (inactive)	2.84
COCCCNC(=O)[C@@]1(CCC(=O)OC(C)(C)C)N=C(c2ccc(OCCCO)cc2)O[C@H]1c1ccccc1N=[N+]=[N-]	1.15 (inactive)	0.286	30.4 (active)	29.3 (active)	2.54 (inactive)	2.43 (inactive)	-0.226	-1.35 (inactive)	0.197 (inactive)	-2.03
C=CCNC(=O)[C@@H]1[C@H]2C(=O)O[C@H](c3ccccc3)[C@H](c3ccccc3)N2[C@H](c2ccc(O)cc2)[C@@]12C(=O)N(C(=O)OCCOC)c1ccc(C#CC3=CCCCC3)cc12	-1.1 (inactive)	0.319	1.78 (inactive)	0.836 (inactive)	-0.942 (inactive)	0.313 (inactive)	0.0229	1.61 (inactive)	0.339 (inactive)	0.344
CN1C(=O)C2C=CC(C(O)c3cccn3C)N(Nc3ccc([N+](=O)[O-])cc3[N+](=O)[O-])C2C1=O (stereo not given)	-0.824 (inactive)	0.551	0.627 (inactive)	1.31 (inactive)	-0.0499 (inactive)	1.17 (inactive)	-1.11	-0.797 (inactive)	-1.5 (inactive)	-1.27
COc1ccc(C#Cc2ccc3c(c2)[C@]2(C(=O)N3)[C@H](C(=O)O)[C@H]3C(=O)O[C@H](c4ccccc4)[C@H](c4ccccc4)N3[C@@H]2c2ccc(O)cc2)cc1	0.384 (inactive)	0.174	-2.35 (inactive)	-2.47 (inactive)	-8.72 (active)	-2.8 (inactive)	2.29	0.479 (inactive)	-3.77 (inactive)	-1.13
CCOC(=O)C1=CC[C@@H](c2ccccc2)N(S(=O)(=O)c2ccc(C)cc2)[C@H]1c1ccccc1	-1.11 (inactive)	0.155	1.97 (inactive)	0.945 (inactive)	0.369 (inactive)	0.24 (inactive)	-0.685	0.18 (inactive)	-0.464 (inactive)	1.75
CC(C)N1CC=CC23O[C@@H]4C=CCCOC(=O)C4[C@H]2C(=O)N(CCCO)[C@@H]3C1=O (stereo not given in full)	2.91 (inactive)	0.0656	-0.0633 (inactive)	-0.706 (inactive)	1.3 (inactive)	-0.646 (inactive)	0.842	-1.67 (inactive)	-2.17 (inactive)	-2.78
Oc1ccc2cc[n+](Cc3cc4c(cc3Br)OCO4)cc2c1	1.27 (inactive)	-0.196	2.67 (inactive)	0.864 (inactive)	-0.655 (inactive)	0.474 (inactive)	0.122	-0.546 (inactive)	-0.154 (inactive)	0.389
COC(=O)[C@]1(CCS(=O)(=O)c2ccccc2)N=C(c2ccc(OCCCO)cc2)O[C@@H]1c1ccccc1N=[N+]=[N-]	-1.59 (inactive)	0.569	29.4 (active)	27.2 (active)	4.22 (inactive)	6.59 (inactive)	0.188	-2.07 (inactive)	0.661 (inactive)	-2.01
COc1cc2c(cc1O)C=[N+](Cc1sc3ccccc3c1Cl)CC2	-0.569 (inactive)	0.065	5.58 (inactive)	2 (inactive)	-0.703 (inactive)	1.58 (inactive)	-0.336	-3.84 (inactive)	-2.35 (inactive)	-4.02
C=CCC(OC(C)=O)[C@@H]1[C@@H](N(Cc2cccc3ccccc23)C(=O)Cc2ccc(OC)cc2)c2cc(OCCCO)ccc2N1C(=O)c1ccc(-c2ccccc2)cc1 (stereo not given in full)	-0.62 (inactive)	0.0429	0.0926 (inactive)	0.299 (inactive)	-0.278 (inactive)	0.263 (inactive)	0.0614	-1.33 (inactive)	-0.257 (inactive)	-1.21
Cc1cc(C)c(C(O)C2C=CC3C(=O)N(c4ccccc4)C(=O)C3N2Nc2ccccc2F)c(C)c1 (stereo not given)	-1.56 (inactive)	-0.0111	1.33 (inactive)	1.35 (inactive)	-0.167 (inactive)	1.32 (inactive)	-0.855	-0.611 (inactive)	-0.918 (inactive)	-0.344
COC(=O)[C@@]1(Cc2ccc(F)cc2)[C@H]2c3cc(C(=O)N4CCCC4)n(CCc4c[nH]c5ccccc45)c3C[C@H]2CN1C(=O)c1ccccc1	-2.35 (inactive)	1.04	2.02 (inactive)	0.946 (inactive)	0.805 (inactive)	1.06 (inactive)	-0.142	0.515 (inactive)	0.988 (inactive)	1.9
C=CCN1Cc2ccccc2[C@@H]2OC(c3ccc(OCCCO)cc3)=N[C@]2(CC=C)C1=O	0.408 (inactive)	1.49	22.5 (active)	7.24 (inactive)	5.55 (inactive)	1.33 (inactive)	-0.218	-1.98 (inactive)	0.452 (inactive)	1.03
CCOC(=O)C=Cc1cccc(C)c1O	-0.718 (inactive)	-0.0011	9 (active)	-0.0712 (inactive)	0.193 (inactive)	-2.11 (inactive)	1.52	-5.05 (inactive)	-4.89 (inactive)	-4.98
CCCCC=C[C@@H](NC(=O)OCc1ccccc1Cl)c1ccccc1	-2.07 (inactive)	2.4	0.278 (inactive)	0.894 (inactive)	0.806 (inactive)	0.887 (inactive)	-0.0327	0.027 (inactive)	-0.52 (inactive)	1.24
COc1cc(C(O)C2C=CC3C(=O)N(C)C(=O)C3N2Nc2ccccc2)cc(OC)c1OC (stereo not given)	-0.283 (inactive)	0.923	1.28 (inactive)	1.01 (inactive)	0.508 (inactive)	1.07 (inactive)	-0.802	-1.41 (inactive)	-2.12 (inactive)	-2.14
CC(C)N1C(=O)c2ccccc2[C@@H](C(=O)NCCN2CCOCC2)[C@@H]1c1ccc(CO)cc1	-0.675 (inactive)	-0.0908	2.01 (inactive)	-0.151 (inactive)	1.24 (inactive)	0.255 (inactive)	-0.468	1.59 (inactive)	0.675 (inactive)	0.474
COCC(=C=CC[C@H](O)c1ccc(CO)o1)CCO	-0.434 (inactive)	-0.198	0.811 (inactive)	0.0508 (inactive)	-0.148 (inactive)	-0.159 (inactive)	-0.992	0.249 (inactive)	-0.177 (inactive)	-0.224
CC1=C2[C@@H](CCc3ccccc3)OB(O)C[C@@H]2[C@@H]2C(=O)N(Cc3ccccc3)C(=O)[C@@H]2C1	-0.42 (inactive)	-0.301	11.8 (active)	1.28 (inactive)	-0.633 (inactive)	0.55 (inactive)	0.433	-0.0748 (inactive)	0.167 (inactive)	0.587
COC(=O)[C@@]1(Cc2ccc(OC)cc2)[C@H]2c3cc(C(=O)N4CCCC4)n(CCc4c[nH]c5ccc(O)cc45)c3C[C@H]2CN1C(=O)c1ccccc1	-0.0255 (inactive)	0.302	8.22 (active)	0.847 (inactive)	1.27 (inactive)	1.11 (inactive)	-0.029	-0.648 (inactive)	-6.51 (inactive)	-3.5
COC(=O)[C@@]1(Cc2ccccc2)[C@H]2c3cc(C(=O)N4CCCC4)n(CCc4ccccn4)c3C[C@H]2CN1C(=O)c1ccccc1	-1.5 (inactive)	0.928	1.93 (inactive)	0.0978 (inactive)	1.54 (inactive)	0.569 (inactive)	-0.266	0.267 (inactive)	0.311 (inactive)	-3.01
Cc1ccc(S[C@]2(C(=O)NCC(F)(F)F)CC(=O)N(Cc3cc(C(F)(F)F)cc(C(F)(F)F)c3)[C@@H]2c2ccc(CO)cc2)cc1	-0.415 (inactive)	-0.146	1.74 (inactive)	0.594 (inactive)	-0.573 (inactive)	0.501 (inactive)	-0.488	-0.0338 (inactive)	0.0959 (inactive)	0.496
